Common to all, as to details: mRNA level, 48 h; actives raise or lower the signal
Read-out in assay [1]: Cytochrome P450 3A7 (Homo sapiens) (UniProt P24462)
Put plainly: LTEA_HepaRG_CYP3A7: Life Technologies and Expression Analysis (LTEA) Assay for CYP3A7 using HepaRG (AID 2283492). The gist of the method: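 Human HepaRG liver cells, 48 h post-plating, switched to serum-free induction medium and exposed in duplicate for 48 h. Dosing: 100 uM top, half-log dilutions, 8 points, 0.5% DMSO vehicle. Read-out: CYP3A7 mRNA, gain or loss fitted against DMSO baseline.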

Read-out in assay [2]: CYP3A5 (gene 1577)
Nature of the assay: LTEA_HepaRG_CYP3A5: Life Technologies and Expression Analysis (LTEA) Assay for CYP3A5 using HepaRG (AID 2283493). In a few lines: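 mRNA induction or loss of CYP3A5 assessed in HepaRG after 48 h dosing, 100 uM top concentration, duplicate wells; TaqMan qRT-PCR with ACTB, GAPDH, POLR2A normalization; 0.5% DMSO as negative control.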

Read-out in assay [3]: Fatty Acid-Binding Protein 1 (FABP1), FABP1 (gene 2168)
Put plainly: LTEA_HepaRG_FABP1: Life Technologies and Expression Analysis (LTEA) Assay for Fatty Acid-Binding Protein 1 (FABP1) using HepaRG (AID 2283494). In a few lines:
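Differentiated human HepaRG cells exposed 48 h in serum-free induction medium to eight half-log concentrations up to 100 uM (0.5% DMSO), duplicate. FABP1 mRNA by qRT-PCR, normalised to ACTB, GAPDH, POLR2A; bidirectional fitting against DMSO.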

Read-out in assay [4]: Cytochrome P450 4A22 (Homo sapiens) (UniProt Q5TCH4)
Nature of the assay: LTEA_HepaRG_CYP4A22: Life Technologies and Expression Analysis (LTEA) Assay for Cytochrome P450 4A22 (CYP4A22) using HepaRG (AID 2283495). In a few lines:
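Readout is CYP4A22 transcript induction or loss, quantified by qRT-PCR and normalized to ACTB, GAPDH and POLR2A. Human HepaRG cells receive test chemicals for 48 h at eight half-log concentrations from 100 uM in 0.5% DMSO.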

Read-out in assay [5]: Cytochrome P450 7A1 (Homo sapiens) (UniProt P22680)
Nature of the assay: LTEA_HepaRG_CYP7A1: Life Technologies and Expression Analysis (LTEA) Assay for Cytochrome P450 7A1 (CYP7A1) using HepaRG (AID 2283496). In a few lines: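 Gene expression endpoint in human HepaRG liver cells treated for 48 h with test chemicals (up to 100 uM, 0.5% DMSO). Values come from bidirectional concentration-response fitting versus DMSO.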

Read-out in assay [6]: Glutamate-cysteine ligase catalytic (GCLC), GCLC (gene 2729)
Nature of the assay: LTEA_HepaRG_GCLC: Life Technologies and Expression Analysis (LTEA) Assay for Glutamate-cysteine ligase catalytic (GCLC) using HepaRG (AID 2283498). The gist of the method: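 Differentiated HepaRG cells exposed 48 h in serum-free induction medium, eight-point half-log series topping at 100 uM in 0.5% DMSO, duplicates. GCLC mRNA by qRT-PCR normalized to ACTB, GAPDH and POLR2A, fitted bidirectionally versus DMSO.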

Read-out in assay [7]: growth arrest and DNA damage 45 (GADD45G), GADD45G (gene 10912)
Put plainly: LTEA_HepaRG_GADD45G: Life Technologies and Expression Analysis (LTEA) Assay for growth arrest and DNA damage 45 (GADD45G) using HepaRG (AID 2283499). In a few lines:
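Gain or loss of GADD45G mRNA, quantified by TaqMan qRT-PCR against three housekeeping genes, is fitted in both directions relative to 0.5% DMSO. Human HepaRG cultures receive test chemical for 48 h at up to 100 uM.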

Read-out in assay [8]: Glutamate-cysteine ligase regulatory (GCLM), GCLM (gene 2730)
Put plainly: LTEA_HepaRG_GCLM: Life Technologies and Expression Analysis (LTEA) Assay for Glutamate-cysteine ligase regulatory (GCLM) using HepaRG (AID 2283500). The gist of the method:
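Human liver HepaRG cultures receive test chemicals for 48 hours at up to 100 uM in 0.5% DMSO. GCLM expression is measured by qRT-PCR and analysed for increases or decreases against vehicle.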

Read-out in assay [9]: Glutathione S-transferase M3 (GSTM3), GSTM3 (gene 2947)
Put plainly: LTEA_HepaRG_GSTM3: Life Technologies and Expression Analysis (LTEA) Assay for Glutathione S-transferase M3 (GSTM3) using HepaRG (AID 2283501). The gist of the method: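 HepaRG, plated 48 h, then serum-free induction medium; test chemical 48 h, duplicate; 100 uM top, half-log x8, 0.5% DMSO. Read-out: GSTM3 mRNA (TaqMan qRT-PCR, Fluidigm array). Bidirectional fit vs DMSO.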

Read-out in assay [10]: Heat shock 70 kDa protein 1 (HSPA1A), gene 3303
Put plainly: LTEA_HepaRG_HSPA1A: Life Technologies and Expression Analysis (LTEA) Assay for Heat shock 70 kDa protein 1 (HSPA1A) using HepaRG (AID 2283502). The gist of the method:
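HSPA1A induction in human HepaRG liver cells is measured after 48 h of chemical treatment (100 uM maximum, 0.5% DMSO vehicle). Expression comes from qRT-PCR normalized to endogenous controls.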

Read-out in assay [11]: Hypoxia-inducible factor 1-alpha (Homo sapiens) (UniProt Q16665)
Put plainly: LTEA_HepaRG_HIF1A: Life Technologies and Expression Analysis (LTEA) Assay for Hypoxia-inducible factor 1 (HIF1A) Trancription factor using HepaRG (AID 2283503).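 Note: HIF1A transcript by TaqMan qRT-PCR normalized to ACTB GAPDH and POLR2A.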 In a few lines: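 HepaRG, 48 h exposure, 8-pt half-log series from 100 uM, 0.5% DMSO vehicle, duplicates. Readout: HIF1A transcript by qRT-PCR (Fluidigm array), housekeeping-normalised. Bidirectional curve fit vs DMSO baseline.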

Read-out in assay [12]: 3-Hydroxy-3-Methylglutaryl-CoA Synthase 2 (HMGCS2), HMGCS2 (gene 3158)
Nature of the assay: LTEA_HepaRG_HMGCS2: Life Technologies and Expression Analysis (LTEA) Assay for 3-Hydroxy-3-Methylglutaryl-CoA Synthase 2 (HMGCS2) using HepaRG (AID 2283504). In a few lines: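 HepaRG, plated 48 h then switched to serum-free induction media; cmpd 8-pt, max 100 uM, 1/2-log, 0.5% DMSO, n=2, 48 h. HMGCS2 mRNA by Fluidigm TaqMan qRT-PCR, ACTB/GAPDH/POLR2A norm; bidirectional fit vs DMSO.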

Read-out in assay [13]: HGF (gene 3082)
Nature of the assay: LTEA_HepaRG_HGF: Life Technologies and Expression Analysis (LTEA) Assay for Hepatocyte Growth Facto (HGF) using HepaRG (AID 2283505). The gist of the method:
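Read-out is HGF transcript level by qRT-PCR, normalized to three housekeeping genes, fitted bidirectionally against 0.5% DMSO vehicle. Human HepaRG cells received test chemicals for 48 h at up to 100 uM.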

Read-out in assay [14]: Insulin Like Growth Factor 1 (IGF1), IGF1 (gene 3479)
Nature of the assay: LTEA_HepaRG_IGF1: Life Technologies and Expression Analysis (LTEA) Assay for Insulin Like Growth Factor 1 (IGF1) using HepaRG (AID 2283506). In a few lines: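 Using human HepaRG liver cells, IGF1 transcript induction or suppression is measured 48 h after dosing across eight concentrations capped at 100 uM. Values derive from bidirectional concentration-response fitting with DMSO as baseline.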

Read-out in assay [15]: Intercellular Adhesion Molecule 1 (ICAM1), ICAM1 (gene 3383)
Put plainly: LTEA_HepaRG_ICAM1: Life Technologies and Expression Analysis (LTEA) Assay for Intercellular Adhesion Molecule 1 (ICAM1) using HepaRG (AID 2283507). The gist of the method: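 Readout is qRT-PCR mRNA level, normalized to three housekeeping genes and fitted bidirectionally against 0.5% DMSO vehicle. Human HepaRG cultures received compound for 48 h, top concentration 100 uM with half-log dilutions.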

Read-out in assay [16]: Insulin-like growth factor-binding protein 1 (IGFBP1), IGFBP1 (gene 3484)
Put plainly: LTEA_HepaRG_IGFBP1: Life Technologies and Expression Analysis (LTEA) Assay for Insulin-like growth factor-binding protein 1 (IGFBP1) using HepaRG (AID 2283508). The gist of the method:
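Thawed HepaRG cells are plated for 48 h, switched to serum-free induction medium, then dosed in duplicate for another 48 h (100 uM top, half-log steps). Lysates in RLT go to qRT-PCR, and gain or loss of signal is fitted relative to vehicle.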

Read-out in assay [17]: Interleukin 6 (IL6), IL6 (gene 3569)
Nature of the assay: LTEA_HepaRG_IL6: Life Technologies and Expression Analysis (LTEA) Assay for Interleukin 6 (IL6) using HepaRG (AID 2283509). The gist of the method:
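HepaRG cells exposed in duplicate for 48 h to eight half-log concentrations, top 100 uM, in 0.5% DMSO serum-free induction medium. mRNA measured by qRT-PCR, normalized to ACTB, GAPDH and POLR2A. Bidirectional fit versus DMSO.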

Read-out in assay [18]: Interleukin 6 Receptor (IL6R), IL6R (gene 3570)
Nature of the assay: LTEA_HepaRG_IL6R: Life Technologies and Expression Analysis (LTEA) Assay for Interleukin 6 Receptor (IL6R) using HepaRG (AID 2283510). In a few lines: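 Concentration-response in human liver HepaRG cells: eight concentrations from 100 uM downward by half-logs, 48 h exposure, 0.5% DMSO vehicle. IL6R mRNA change measured by qRT-PCR and fitted in both directions relative to vehicle.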

Read-out in assay [19]: Potassium channel subfamily K member 1 (KCNK1), KCNK1 (gene 3775)
Nature of the assay: LTEA_HepaRG_KCNK1: Life Technologies and Expression Analysis (LTEA) Assay for Potassium channel subfamily K member 1 (KCNK1) using HepaRG (AID 2283511). The gist of the method: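 Differentiated HepaRG cells, 48 h exposure in serum-free induction medium with 0.5% DMSO; 8 concentrations, half-log from 100 uM, duplicate. KCNK1 mRNA by qRT-PCR, normalized to ACTB, GAPDH, POLR2A; bidirectional fit vs DMSO.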

Read-out in assay [20]: Glutathione S-Transferase (GSTA2), GSTA2 (gene 2939)
Put plainly: LTEA_HepaRG_GSTA2: Life Technologies and Expression Analysis (LTEA) Assay for Glutathione S-Transferase (GSTA2) using HepaRG (AID 2283497). The gist of the method:
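Differentiated human HepaRG cells were exposed in duplicate for 48 h in serum-free induction medium, 8 points from 100 uM top in half-log steps, 0.5% DMSO. GSTA2 mRNA was measured by TaqMan qRT-PCR, normalized to ACTB, GAPDH and POLR2A; bidirectional fit versus DMSO.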

Activity calls are given as the source filed them. Rule for the calls: active = hit-call score of the fitted dose curve at least 0.9, where 1 is the maximum; inactive = score below 0.9.

Hypoxia-inducible factor 1-alpha (Homo sapiens), sequence (Q16665 whole entry, looked up): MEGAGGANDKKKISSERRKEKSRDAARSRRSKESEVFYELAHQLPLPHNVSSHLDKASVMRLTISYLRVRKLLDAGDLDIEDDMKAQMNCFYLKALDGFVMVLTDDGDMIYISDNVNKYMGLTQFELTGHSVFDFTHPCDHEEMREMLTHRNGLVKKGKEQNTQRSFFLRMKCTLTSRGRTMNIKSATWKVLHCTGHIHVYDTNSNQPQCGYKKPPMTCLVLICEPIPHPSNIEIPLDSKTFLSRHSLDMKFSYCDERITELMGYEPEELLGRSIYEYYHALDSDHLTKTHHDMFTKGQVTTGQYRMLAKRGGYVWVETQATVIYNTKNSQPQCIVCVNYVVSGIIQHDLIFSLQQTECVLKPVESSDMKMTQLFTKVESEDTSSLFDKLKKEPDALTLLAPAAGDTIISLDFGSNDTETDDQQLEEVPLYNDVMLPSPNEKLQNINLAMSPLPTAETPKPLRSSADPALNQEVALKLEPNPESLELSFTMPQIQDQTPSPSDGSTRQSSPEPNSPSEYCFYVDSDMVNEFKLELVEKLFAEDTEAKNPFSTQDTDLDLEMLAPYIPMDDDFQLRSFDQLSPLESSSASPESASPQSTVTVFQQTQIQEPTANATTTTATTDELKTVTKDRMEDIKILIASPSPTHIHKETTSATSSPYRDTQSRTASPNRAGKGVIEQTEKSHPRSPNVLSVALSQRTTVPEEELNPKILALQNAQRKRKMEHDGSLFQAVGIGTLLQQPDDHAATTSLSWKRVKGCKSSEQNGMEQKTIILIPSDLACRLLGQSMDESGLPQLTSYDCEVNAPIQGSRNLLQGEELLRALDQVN
Cytochrome P450 3A7 (Homo sapiens), sequence (P24462 whole entry, looked up): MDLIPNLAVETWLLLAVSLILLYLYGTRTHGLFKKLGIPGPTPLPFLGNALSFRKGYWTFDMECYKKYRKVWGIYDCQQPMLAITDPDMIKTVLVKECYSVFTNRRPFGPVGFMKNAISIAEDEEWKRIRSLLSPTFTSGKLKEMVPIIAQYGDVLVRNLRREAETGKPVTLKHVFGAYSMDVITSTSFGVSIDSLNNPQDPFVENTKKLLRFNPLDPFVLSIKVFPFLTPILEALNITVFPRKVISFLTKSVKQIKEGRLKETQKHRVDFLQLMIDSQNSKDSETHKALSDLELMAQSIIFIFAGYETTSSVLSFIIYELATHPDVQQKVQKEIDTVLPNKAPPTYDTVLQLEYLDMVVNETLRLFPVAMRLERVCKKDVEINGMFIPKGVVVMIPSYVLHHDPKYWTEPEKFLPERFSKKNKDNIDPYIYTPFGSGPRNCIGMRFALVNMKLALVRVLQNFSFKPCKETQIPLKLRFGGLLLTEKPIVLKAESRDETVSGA

In general, AC50 refers to the concentration at which the activity in the assay is half-maximal. In the case of `CCN(CC)C(=O)SCc1ccc(Cl)cc1`, the molecule was called inactive in [1], in [2], in [4], in [5], in assay [6] and in assay [7]. For the same molecule, the result in [8], in assay [9], in [10], in assay [11], in assay [12] and in assay [13] was inactive. The molecule was classed as inactive in [14], in [15], in assay [16], in [17], in assay [18] and in assay [19]. Further, the AC50 in [3] was 15.4 µM (active).

As for `CNC(=O)Oc1cccc(N=CN(C)C)c1`, the result in [1], in assay [2], in [3], in assay [4], in assay [5] and in [20] was inactive. For the same molecule, the molecule was classed as inactive in [6], in [7], in assay [8], in [9], in assay [10] and in assay [11]. Besides, the result in [12], in assay [13], in assay [14], in assay [15], in assay [16] and in [17] was inactive. Further, the outcome in assay [18] and in [19] was inactive.

Values taken from PubChem BioAssay (EPA / NIEHS).
